The text below walks through data of PubChem BioAssay (Tox21).

A number with no mark means an inactive call. Where a call stands in place of a potency, no number is given. The source made the active and inactive calls. The call rests on the fitted dose curve.
Potency means the concentration at half of the fitted maximal effect.

Chain of Muscarinic acetylcholine receptor M1 (Homo sapiens) (P11229 whole entry, looked up): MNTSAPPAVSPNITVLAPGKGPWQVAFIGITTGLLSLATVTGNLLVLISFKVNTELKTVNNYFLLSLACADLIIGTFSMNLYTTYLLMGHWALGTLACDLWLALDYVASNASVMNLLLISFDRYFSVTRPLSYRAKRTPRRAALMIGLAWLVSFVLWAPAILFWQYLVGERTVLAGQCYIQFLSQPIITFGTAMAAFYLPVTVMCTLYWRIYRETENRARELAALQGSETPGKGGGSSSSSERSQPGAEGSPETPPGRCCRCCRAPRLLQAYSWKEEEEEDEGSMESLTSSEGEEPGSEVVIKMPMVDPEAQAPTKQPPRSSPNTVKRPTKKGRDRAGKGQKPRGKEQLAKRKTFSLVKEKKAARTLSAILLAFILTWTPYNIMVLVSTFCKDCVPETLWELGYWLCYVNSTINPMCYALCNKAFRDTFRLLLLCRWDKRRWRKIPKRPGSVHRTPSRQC

This experiment concerns the target Muscarinic acetylcholine receptor M1 (Homo sapiens) (UniProt P11229). Briefly: Cholinergic receptor muscarinic 1 (CHRM1) small molecule agonists, cell-based qHTS assay (AID 1963589). Further: nearly all actives have a fitted effect of over 35% in size. Particulars: CHRM1-CHO cells, agonist mode, calcium flux fluorescence; series mostly up to 76.8 µM. An excerpt: National Center for Advancing Translational Sciences [NCATS]
Division of Preclinical Innovation [DPI]
U.S. Environmental Protection Agency [EPA]
National Institutes of Environmental Health Sciences [NIEHS]
National Toxicology Program [NTP]
U.S. Food and Drug Administration [FDA]
The CHRM1 is a muscarinic receptor. This receptor plays a crucial role in learning and memory processes and has long been identified as a promising therapeutic target for the improvement of cognitive decline in Alzheimer's disease (AD). The CHRM1-CHO cell line stably expressing human muscarinic acetylcholine receptor M1 (CHRM1) can be used for screening agonists and antagonists of interactions between CHRM1 and its ligands. The CHRM1-CHO Calcium Flux Assay is a homogeneous fluorescence-based assay for detecting the intracellular calcium level using FDSS kinetic plate reader system.
CHRM1-CHO cells were dispensed at 1000 cells/3uL/well in 1536-well black-clear bottom plates using a Multidrop Dispenser. After the assay plates were incubated at a 37 C/5% CO2 incubator for 18 h, 3 uL of Dye Loading Buffer was transferred to the assay plate by a Flying Reagent Dispenser. The assay plates were incubated at 37 C for 1h. For agonist mode, 23 nL of compounds dissolved in DMSO, positive controls or DMSO only was transferred to the assay plate by a pin tool. […] Each test compound was measured at 15 concentrations in three independent runs.
For orientation: qHTS replaces the single test concentration by a dilution series.
As for `OCCCBr`, the Potency result was “inactive”.

In the case of `ClC(Cl)=C(Cl)Cl`, the Potency result was “inactive”. On the same count and under the same terms, then `CCC(C)(C)O`, with “inactive”; and `O=C(CCCN1CCC2(CC1)C(=O)NCN2c1ccccc1)c1ccc(F)cc1`, with “inactive”; and `CC(C)(C)NC[C@H](O)c1ccc(O)cc1Cl`, with “inactive”. Same read-out and setting: next, `CC(Cl)(Cl)[N+](=O)[O-]`: “inactive”; `CC(=O)c1ccc(-c2ccccc2)cc1`: “inactive”. Regarding `CCCCCCC(=O)CCCCCC/C=C/C[C@@H](O)[C@H](O)[C@@](N)(CO)C(=O)O`, the activation is -0.559% [at 15.8 µM]. On to `CC(C)C[C@H](NC(=O)CNC(=O)[C@H](Cc1ccc(O)cc1)NC(=O)[C@H](CO)NC(=O)[C@H](Cc1c[nH]c2ccccc12)NC(=O)[C@H](Cc1cnc[nH]1)NC(=O)[C@@H]1CCC(=O)N1)C(=O)N[C@@H](CCCN=C(N)N)C(=O)N1CCC[C@H]1C(=O)NCC(N)=O` (stereo in doubt), for which the Potency result is “inactive”. On the same count and under the same terms, next, `COC1=CC(=O)O[C@@H](/C=C/c2ccc3c(c2)OCO3)C1`: “inactive”; `CCN(CC)CCOC(=O)C(C)(c1ccccc1)c1ccccc1`: “inactive”. On the same count and under the same terms, then `N#CCCl`, with “inactive”; and `Nc1c(Cl)c(F)nc(OCC(=O)O)c1Cl`, with “inactive”; and `N#Cc1sc2c(=O)c3ccccc3c(=O)c=2sc1C#N`, with “inactive”. Same read-out and setting: next, `CC(Cc1ccc(OCC(=O)O)cc1)NCC(O)c1csc(C(F)(F)F)n1` (stereo not given): “inactive”; `NC(=O)c1ccc(N)nc1`: “inactive”; `CCCCCCCCCCCCN(C)C`: “inactive”. Regarding `N#CSCc1ccccc1`, the Potency result was “inactive”. On to `NNCCO`, for which the Potency entry is “inactive”. Turning to `OCCBr`, the Potency entry is “inactive”. On the same count and under the same terms, next, `Oc1c(Br)c(Br)c(Br)c(Br)c1Br`: “inactive”; `CCC[CH2][Sn]([CH2]CCC)([O]C(C)=O)[O]C(C)=O`: “inactive”. On the same count and under the same terms, then `CCCN(CCC)c1c([N+](=O)[O-])cc(C(F)(F)F)cc1[N+](=O)[O-]`, with “inactive”; and `C=C(C)CN(CC)c1c([N+](=O)[O-])cc(C(F)(F)F)cc1[N+](=O)[O-]`, with “inactive”.

With `S=C=NCCc1ccccc1`, the Potency entry is “inactive”. As for `CC(=O)Nc1cc([As](=O)(O)O)ccc1O`, the Potency result is “inactive”. Same read-out and setting: next, `CC1CCCCC1NC(=O)Nc1ccccc1` (stereo not given): “inactive”.

Turning to `Clc1c(Cl)c(Cl)c(Cl)c(Cl)c1Cl`, the activation was 0.839% [at 6.97 µM]. For `NC(=O)CI`, the Potency result was “inactive”. Turning to `c1coc(-c2nc3ccccc3[nH]2)c1`, the Potency entry was “inactive”. Same read-out and setting: then `CCOP(=O)(OCC)Oc1cc(C)nc(C(C)C)n1`, with “inactive”; and `Cc1ccc([N+](=O)[O-])[c]2c1[O][Hg]2`, with 23.9 µM (active); and `CCCCCCCCCCCCCCC(Br)C(=O)O` (stereo not given), with “inactive”. Turning to `CC(C)(COCC1CO1)COCC1CO1` (stereo not given), the Potency result was “inactive”. For `CCOP(=O)(OCC)Oc1nc(Cl)c(Cl)cc1Cl`, the Potency entry was “inactive”. On the same count and under the same terms, next, `CCOP(=S)(Oc1ccc([N+](=O)[O-])cc1)c1ccccc1` (stereo not given): “inactive”; `CC(C)N(Cc1ccccc1)C(=O)C(C)(C)C`: “inactive”. Still for that read-out and setting: next, `CCOC(=O)c1ncn2c1CN(C)C(=O)c1c(I)cccc1-2`: “inactive”; `CCOP(=S)(OCC)SCCl`: “inactive”. On the same count and under the same terms, then `C[N+](C)(C)CCOC(=O)C(O)(c1ccccc1)c1ccccc1`, with “inactive”.
